# From PubChem BioAssay
# Values without a mark were called inactive. How the calls were made is not given here.
# Molecular target: Pantothenate synthetase (Mycobacterium tuberculosis (strain ATCC 25618 / H37Rv)) (UniProt P9WIL5)
# Test: Coupled enzyme confirmation of inhibitors against recombinant Mtb PanC (AID 375);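 further: 0% = full reaction with vehicle and 100% = no enzyme background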
# Details: coupled enzyme assay; at 10 µM, hits give high values
# Chain of Pantothenate synthetase (Mycobacterium tuberculosis (strain ATCC 25618 / H37Rv)) (P9WIL5 whole entry, looked up): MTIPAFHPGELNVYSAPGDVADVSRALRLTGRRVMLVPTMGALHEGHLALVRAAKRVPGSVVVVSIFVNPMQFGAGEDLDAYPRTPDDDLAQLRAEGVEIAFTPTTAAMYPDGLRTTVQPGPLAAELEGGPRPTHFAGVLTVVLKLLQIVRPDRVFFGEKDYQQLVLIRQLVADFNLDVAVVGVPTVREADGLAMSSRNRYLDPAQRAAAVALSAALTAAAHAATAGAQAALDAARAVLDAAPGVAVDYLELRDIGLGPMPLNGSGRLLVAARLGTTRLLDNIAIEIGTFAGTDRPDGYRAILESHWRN
row,Compound,inhibition
1,Cc1ccc(CCSCC(=O)O)cn1,0%
2,COc1ccc(C2c3c(oc4ccccc4c3=O)C(=O)N2c2ccc(C)cn2)cc1OC (stereo not given),0%
3,Cc1cc(Oc2ccccc2)nc(-c2ccccc2)n1,0%
4,CCc1cn([C@H]2C[C@H](O)[C@@H](CO)O2)c(=O)[nH]c1=O,0%
5,COc1ccc(N2CCN(C(c3cccs3)c3nnnn3C3CCCC3)CC2)cc1 (stereo not given),6%
6,COc1cc(-c2c(C#N)c(N)nc3c2CCCC3)cc(OC)c1OC,5%
7,CNC(=O)CN(c1ccc(C(C)C)cc1)S(C)(=O)=O,0%
8,CCc1ccccc1NC(=O)c1ccoc1C,0%
9,CCN1CCN(C(=O)c2cn(CC)c3ccc(S(=O)(=O)N(C)C)cc3c2=O)CC1,0%
10,Cc1ccc(-c2cc(C(=O)NCc3ccc4c(c3)OCO4)no2)cc1,0%
11,COc1ccc(CCNC(=O)CSCc2n[nH]c(=O)[nH]2)cc1OC,0%
12,CN(C)CCSc1nnc2sc3ccccc3n12,8%
13,CCOC(=O)c1oc2c(CN3CCN(C)CC3)c(O)ccc2c(=O)c1-c1ccccc1OC,0%
14,O=C(c1ccc(Cl)c(Cl)c1)N1CCOCC1,5%
15,O=C(CCC(=O)OCCCC(F)(F)C(F)(F)F)NC1CCCCC1,0%
16,Cc1ccc(S(=O)(=O)N2CCCC2C(=O)OCc2nc3ccccc3s2)cc1 (stereo not given),0%
17,CCCOc1ccc(-c2nnn(CC(=O)Nc3cccc(C(=O)OC)c3)n2)cc1,7%
18,COC(=O)c1ccccc1NC(=O)C1CC=CCC1C(=O)O (stereo not given),0%
19,COC(=O)c1cccc(NC(=O)Cc2coc3cc(OC)ccc23)c1,0%
20,CC1CCc2nn(CC(=O)NCc3ccc4c(c3)OCO4)cc2C1 (stereo not given),1%

row,Compound,inhibition
1,Cc1ccc(C)c(S(=O)(=O)n2cnc3ccccc32)c1,0%
2,COc1ccc(C(=O)Nc2cccnc2)cc1C(=O)Nc1cccnc1,0%
3,c1ccc(-c2csc(N3CCCCCC3)n2)cc1,4%
4,O=C(COC(=O)CCC(=O)c1cccs1)NCc1ccco1,0%
5,O=C(COc1ccc(Cl)cc1)Nc1nc(-c2cccs2)cs1,1%
6,Cn1c(CN2CCOCC2)nnc1SCC(=O)NCCc1ccccc1,0%
7,COc1ccc(C(=O)Nc2ccc(C)cn2)c(OC)c1,0%
8,CNc1ccc(C(O)(C(F)(F)F)C(F)(F)F)cc1C(O)(C(F)(F)F)C(F)(F)F,0%
9,CCOc1ccc(OCC)c2sc(C)nc12,2%
10,CCOc1ccc(N2CC(C(=O)Nc3ccccc3OC)CC2=O)cc1 (stereo not given),0%
11,CC(C)(C)n1nnnc1C(c1cccs1)N1CCN(Cc2ccccc2)CC1 (stereo not given),12%
12,CN1CCN(S(=O)(=O)c2ccc(NC(=O)c3ccc(F)cc3)cc2)CC1,0%
13,O=C(Cn1c(=O)n(Cc2ccc3c(c2)OCO3)c(=O)c2ccccc21)N1CCCc2ccccc21,0%
14,CCN(CCCNC(=O)CC1Oc2ccc(C)cc2NC1=O)Cc1ccccc1 (stereo not given),0%
15,CNC(=O)CSc1nnc(-c2cc3c(C)nn(-c4ccccc4)c3s2)n1C,2%
16,Cc1ccc(CCNC(=O)C2CCCN(S(=O)(=O)c3cnc[nH]3)C2)cc1 (stereo not given),2%
17,CCOc1ccccc1NC(=O)CSc1nnc(Cc2cccn2C)n1-c1ccc(F)cc1,5%
18,Cc1ccc2c(C)nc(NC3=NCN(C(C)C)CN3)nc2c1,0%
19,OC1(c2cccc(C(F)(F)F)c2)CCN(c2ccc(-c3ccccc3)nn2)CC1,0%
20,CCOc1ccc(C(=O)CN2CCN(S(=O)(=O)c3ccc(OC)cc3)CC2)cc1,1%
